Laboratory results taken from PubChem BioAssay (NCI).
Several values for one entry are separate records, joined by “and”; a condition that tells them apart may be missing. Equal entries are not always repeated. The panel holds about 79,000 compounds, 15% with a hit somewhere; the sample as a whole holds those more often. A number with no mark means an inactive call. Activity calls are given as the source filed them. No stated cut-off is given here; in the data, active means growth inhibition above about 70%; inactive means the rest.

Assays:
[1] = NCI Yeast Anticancer Drug Screen. Data for the rad50 strain (AID 155);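 further: 0% = growth of vehicle-only cultures of the same strain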; settings: S. cerevisiae rad50 strain growth inhibition, hits give high values; at 50.0 µM unless noted
Summary of the method: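 Growth of the mutant yeast was measured after compound exposure and referenced to vehicle-treated cultures.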

[2] = NCI Yeast Anticancer Drug Screen. Data for the mec2-1 strain (AID 157); settings: S. cerevisiae mec2-1 strain, hits give high values; at 50.0 µM unless noted
Summary of the method: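 Vehicle-treated cultures served as reference for growth inhibition of compound-exposed mec2-1 yeast.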

[3] = NCI Yeast Anticancer Drug Screen. Data for the sgs1 mgt1 strain (AID 161);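 further: 0% = growth of cultures given vehicle only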; settings: S. cerevisiae sgs1 mgt1 strain, hits give high values; at 50.0 µM unless noted
Summary of the method: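 Genetically altered yeast, compound exposure, growth inhibition relative to vehicle.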

[4] = NCI Yeast Anticancer Drug Screen. Data for the cln2 rad14 strain (AID 165);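 further: 0% = growth equal to vehicle treated cultures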; settings: S. cerevisiae cln2 rad14 strain, hits give high values; at 50.0 µM unless noted
Summary of the method: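 Each compound was tested on cln2 rad14 yeast. Inhibition of growth was calculated against vehicle-exposed controls.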

[5] = NCI Yeast Anticancer Drug Screen. Data for the bub3 strain (AID 167); settings: S. cerevisiae bub3 mutant strain, hits give high values; at 50.0 µM unless noted
Summary of the method: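 Whole-cell yeast assay. The mutant strain was incubated with compounds, and growth inhibition was determined by comparison with vehicle-treated cells.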

[6] = NCI Yeast Anticancer Drug Screen. Data for the mlh1 rad18 strain (AID 175); settings: S. cerevisiae mlh1 rad18 strain growth inhibition, hits give high values; at 50.0 µM unless noted
Summary of the method: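 Vehicle-treated cultures served as the reference for growth inhibition in a yeast strain carrying DNA damage repair alterations exposed to each compound.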

Structure (SMILES) | growth inhibition [1] | growth inhibition [2] | growth inhibition [3] | growth inhibition [4] | growth inhibition [5] | growth inhibition [6]
CCN(CC)CCOc1ccc(N2C(=O)c3cc(OC)c(OC)cc3C2=O)cc1 | -23.4% | -19% | -14.9% | 5.25% | -32.1% | -34.5%
Cc1cccc(C)c1I | -35% | -8.55% | -67.2% | -25.9% | -46.5% | -50.1%
CC(C)OC(=O)CCC(N)C(=O)O (centres undefined) | 2.95% | 0.6% | 1.85% | -4.8% | 2.55% | 0.1%
CC(C)(CO)C(O)C(=O)NN (centres undefined) | -2.8% | 2.95% | 8.6% | -6.25% | -3.9% | 3.25%
[N-]=[N+]=CC(=O)CCC(=O)N(c1ccccc1)c1ccccc1 | -30% | -20.8% | -52.5% | -28.5% | 2.2% | -30.6%
O=C(COCC(=O)N/N=C/C=C/c1ccccc1)N/N=C/C=C/c1ccccc1 | 7.7% | -6.3% | -0.65% | 3.35% | -2.95% | 19.2%
CC(=O)OC(C)(C)C#CC(C)(C)OC(C)=O | -9.95% | -24.4% | -15.4% | 3% | -11.7% | -19.3%
C(#Cc1ccccc1)COc1ccccc1 | 9.9% | 11.9% | -15.1% | 1.5% | 17.1% | -5.25%
COc1ccc(/C=C(/NC(=O)c2ccccc2)C(=O)O)c(OC)c1 | -7.35% | -5.1% | 1.2% | -61.4% | -10.1% | -9.65%
CN(C)CC(O)(C(=O)c1ccccc1)c1ccccc1 (centres undefined) | -4.35% | -9.8% | -13.5% | -25.2% | -19.6% | -6.05%
O=c1oc2ccccc2c(O)c1Cc1ccccc1Cc1c(O)c2ccccc2oc1=O | 4.4% | 4.65% | -13.2% | 10.9% | -19.9% | 65%
Cc1ccc(=O)[nH]n1 | -3.25% and -31.6% | -21.7% and -16.3% | -9.8% and -17.8% | -8.35% and -28.9% | -16.1% and -27.5% | 3.75% and -20%
CO[C@H]1C[C@H](n2cc(C)c(=O)[nH]c2=O)O[C@@H]1CO | -6.55% | -9.75% | -39.9% | -10.7% | -9.3% | -25.8%
Nc1nnc2nc(CC(=O)c3cccc([N+](=O)[O-])c3)/c(=C/C(=O)c3cccc([N+](=O)[O-])c3)n12 | 33.5% | 18.7% | 12.2% | 7.45% | -4.8% | 22.8%
CN1CCCC1CCN (centres undefined) | 0.15% | -10.8% | -13.8% | -1% | 3.9% | 6.15%
CC(C)(C)OC(=O)c1ccccc1C(=O)c1ccccc1 | -0.4% | -1.2% | -4.8% | 14.3% | 9.05% | -10.8%
COC(=O)[C@]1(C)CCCC2(C)C1CC[C@H]1C=C(C)[C@H]3CCC12C3 (some centres undefined) | 14% | 12.2% | -25.1% | 6.7% | -1.25% | 15.7%
CCOC(=O)c1c2ccc(/C=C/C(=O)OC)ccc-2c(C(=O)OCC)c1N | -23.8% | -24.4% | -23.4% | -23.2% | -37.6% | -4.35%
O=C1c2scc(-c3ccc(F)cc3)c2-n2cccc21 | 7.8% | 12.5% | 7.6% | 3.7% | 8.65% | 24.1%
CCN(CC)C(=O)CCn1cc(F)c(=O)[nH]c1=O | -65.8% | -51% | -35% | 1.65% | -25.8% | -15.9%

Structure (SMILES) | growth inhibition [1] | growth inhibition [2] | growth inhibition [3] | growth inhibition [4] | growth inhibition [5] | growth inhibition [6]
CCOC(=O)C(=CNc1ccc(OC)cc1[N+](=O)[O-])C(=O)OCC | 11.7% | 7.85% | 11.6% | 0.3% | 11.3% | 15.1%
O=c1c2ccccc2n2c(=S)[nH]nc2n1-c1ccccc1 | -2.7% | 3.55% | -12.2% | 6.95% | 0.05% | -10.8%
COc1cccc(/C=C/c2cnc3ccccc3n2)c1OC | -1.25% | 13.8% | -10.2% | 10.7% | -6.7% | -52.1%
O=c1c2c3c(sc2nc2n1N=C(c1ccc(Cl)cc1)CS2)CCCC3 | -23.6% | 6.05% | -37.9% | 1.8% | -12.1% | -16.6%
CN1C(=O)OC2OC(C)(c3ccc(S(=O)(=O)c4ccccc4)cc3)C(=O)CC21 (centres undefined) | -7.1% | 22.7% | -10.5% | -27% | 5.65% | 2.25%
CN(C(=O)c1ccc([N+](=O)[O-])cc1)C(c1ccco1)P(=O)(c1ccccc1)c1ccccc1 (centres undefined) | 71.1% (active) | 36.4% | 56.5% | 0.4% | 46.2% | 26.4%
Cc1ccc(NCC2CC/C(=C\c3ccc(Cl)cc3)C2=O)cc1 (centres undefined) | -43.8% | -22.8% | -33.4% | -50.5% | -10.2% | -32.3%
CCN(CC)CCn1c2cc3c(cc2c(=O)c2cccnc21)OCO3 | -18.1% | -17.6% | -29.4% | 13.8% | -34% | 24.1%
COc1ccc2c(c1)[n+](=O)c(C(=O)CC(=O)C(=O)Nc1cccc(C)c1C)c(C)n2[O-] | 2.35% | 13.3% | -9.55% | 9.45% | 5.3% | 14.8%
CS(=O)(=O)Nc1c(-c2ccccc2)oc2ccccc2c1=O | -12.1% | -0.8% | -6.5% | -33.6% | 11.3% | -3.85%
COc1cccc(-c2cc(=O)c3cc(C)cnc3[nH]2)c1 | -17.2% | 3.85% | 4.05% | -2.4% | 18.8% | -13.2%
O=C(O)CCNC(=O)CNC(=O)OCc1ccccc1 | 3.9% | 10.6% | -2.85% | 5.55% | -0.25% | -9.65%
COc1ccc2c(c1)CCN1CCCc3ccccc3C21 (centres undefined) | 22.4% | 2.75% | 6.3% | 25.8% | 14.8% | -5.75%
O=C1NCC2(CCN(CCCC3(c4ccc(F)cc4)OCCO3)CC2)N1c1ccccc1 | -14.1% | -0.05% | -1.55% | 1.4% | 6.4% | 1.55%
O=C(O)C(C(=O)N(c1ccccc1)c1ccccc1)c1ccccc1 (centres undefined) | 9.8% | -1.05% | 21.5% | -51.9% | 18.7% | 9.75%
CCOC(=O)/C=C/CCC(C)(C)COC(C)=O | -10.1% | -1.4% | -36.9% | -49.8% | 0.05% | -31.9%
COc1ccc(N2C(N)=C(C#N)C(C#N)(C#N)C2c2cccc([N+](=O)[O-])c2)cc1 (centres undefined) | 8.8% | -5.05% | -2.05% | 0.25% | -31.9% | 79.7% (active)
CC(CC(=O)c1cccc2ccccc12)C(=O)O (centres undefined) | 19% | 3.3% | 2.85% | 0.55% | -10.7% | 24.3%
O=NN1C(c2ccccc2)CNC(=O)CC1c1ccccc1 (centres undefined) | -27% | -1.4% | -1.65% | -8% | 20.6% | -18.2%
